In the supplement of paper PMC13380429:

System: Vero E6 infected with SARS-CoV-2
Assay: inhibition of SARS-CoV-2 cytopathic effect; higher = more antiviral protection, active = above 15
Details: 48 h

Measured: inhibition of SARS-CoV-2 cytopathic effect

CCOc1nc2cccc(C(=O)O)c2n1Cc1ccc(-c2ccccc2-c2nnn[nH]2)cc1 [candesartan]
inactive: 1 nM -1.63% | 8.33 nM -2.91% | 100 nM -3.25% | 833.33 nM -3.84% | 10000 nM -1.38%

CC(C)(CO)Cc1cc(C(C)(C)C)c(O)c(C(C)(C)C)c1
inactive: 1 nM -1.21% | 8.33 nM -2.15% | 100 nM 1.59% | 833.33 nM 4.34% | 10000 nM -0.79%

CCCC(=O)O[C@]1(C(=O)CCl)[C@@H](C)C[C@H]2[C@@H]3CCC4=CC(=O)C=C[C@]4(C)[C@@]3(F)C(=O)C[C@@]21C [clobetasone-butyrate]
inactive: 1 nM -0.68% | 8.33 nM -1.04% | 100 nM -5.39% | 833.33 nM -1.94% | 10000 nM 0.48%

CCCn1c(=O)c2nc(C34CC5CC(CC3C5)C4)[nH]c2n(CCC)c1=O
inactive: 1 nM 1.22% | 8.33 nM -0.55% | 100 nM 2.44% | 833.33 nM 2.31% | 10000 nM 1.25%

O=C(c1ccc(CN2CCOCC2)cc1)N1CCN(C2CC2)CC1 [bavisant]
inactive: 1 nM 0.41% | 8.33 nM 1.98% | 100 nM -1.82% | 833.33 nM -0.97% | 10000 nM 5.67%

CC(C)CC(NC(=O)OCC1c2ccccc2-c2ccccc21)C(=O)O (stereo in doubt)
inactive: 1 nM 1.66% | 8.33 nM 2.4% | 100 nM 2.95% | 833.33 nM 3.51% | 10000 nM 0.68%

CN1CCN(c2cccc(Nc3nc4c(-c5ccc(S(C)(=O)=O)cc5)cccn4n3)c2)CC1
inactive: 1 nM -0.26% | 8.33 nM 0.06% | 100 nM 0.85% | 833.33 nM -0.58% | 10000 nM -4.01%
